MPTP block = inhibitors of mitochondrial permeability transition pore; isolated mouse mitochondria, Ca2+ swelling absorbance, 30 min; AID 602449; inhibition, % at 10 µM; 360,000 compounds, 1.4% hits;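 active means inhibition of 50% or more, scaled per plate between neutral and stimulator controls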;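 further: 0% = DMSO wells given calcium and 100% = 1 mM EGTA wells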
NR3A LBD binder = NR3A (human) ligand-binding domain modulation; NR3A LBD differential scanning fluorimetry, Tm shift; 0% = protein alone, 100% = glycine-bound protein; Tm shift relative to glycine control, % at 25 µM; 340,000 compounds, 2.5% hits;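 active means melting temperature shift of at least 10% of the positive control shift, at one fixed dose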
Mdm2-MdmX inh = disrupts the human Mdm2-MdmX interaction; inhibition, % at 8 µM; O15151+Q00987; SaOS-2 split-luciferase Mdm2/MdmX complementation, luminescence; AID 485346; 330,000 compounds, 3% hits;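 active means inhibition of at least 50% at 8 µM in the primary screen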
Target sequence (O15151 whole entry, looked up): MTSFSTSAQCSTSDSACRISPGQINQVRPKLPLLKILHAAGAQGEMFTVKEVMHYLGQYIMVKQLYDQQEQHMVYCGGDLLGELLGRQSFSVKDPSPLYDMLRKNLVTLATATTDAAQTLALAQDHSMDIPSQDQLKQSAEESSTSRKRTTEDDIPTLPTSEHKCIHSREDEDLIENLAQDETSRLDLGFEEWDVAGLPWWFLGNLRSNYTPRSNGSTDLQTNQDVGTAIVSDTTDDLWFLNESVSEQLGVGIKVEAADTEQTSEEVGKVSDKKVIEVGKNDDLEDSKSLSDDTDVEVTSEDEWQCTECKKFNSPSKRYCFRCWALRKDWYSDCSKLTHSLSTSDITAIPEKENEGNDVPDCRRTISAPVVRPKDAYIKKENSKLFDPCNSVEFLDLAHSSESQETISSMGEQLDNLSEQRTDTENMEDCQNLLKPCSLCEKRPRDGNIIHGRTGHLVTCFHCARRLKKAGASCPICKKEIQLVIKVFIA
Target sequence (Q00987 whole entry, looked up): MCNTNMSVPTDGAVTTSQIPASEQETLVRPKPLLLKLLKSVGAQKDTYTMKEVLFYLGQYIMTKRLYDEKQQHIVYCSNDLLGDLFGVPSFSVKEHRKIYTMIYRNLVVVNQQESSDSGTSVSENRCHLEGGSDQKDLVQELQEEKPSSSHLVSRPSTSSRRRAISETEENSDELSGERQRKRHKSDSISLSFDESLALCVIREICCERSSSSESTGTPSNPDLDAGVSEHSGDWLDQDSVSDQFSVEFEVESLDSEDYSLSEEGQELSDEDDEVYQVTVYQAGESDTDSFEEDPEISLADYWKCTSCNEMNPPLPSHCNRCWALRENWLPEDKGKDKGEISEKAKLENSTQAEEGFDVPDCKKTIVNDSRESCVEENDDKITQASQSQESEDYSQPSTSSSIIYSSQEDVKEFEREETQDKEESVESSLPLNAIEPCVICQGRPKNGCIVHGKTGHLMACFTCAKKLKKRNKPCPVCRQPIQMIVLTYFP
SKKanGAS inh = SKKanGAS growth inhibition | 300,000 compounds, 1.3% hits | inhibition, % at 7.5 µM | S. pyogenes SKKanGAS, kanamycin growth, BacTiter-Glo, 6 h;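 active means mean replicate score, as percent of positive control median, at least 50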;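 further: strain carries kanamycin resistance gene driven by streptokinase promoter and grows in 40 µg/ml kanamycin; loss of luminescence reflects streptokinase promoter inhibition or plain growth inhibition; 0% = median of DMSO wells and 100% = positive control at its reference dose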
CSC inhib = cancer stem cell inhibition | cancer stem cell-like cells viability, luminescence | inhibition, % at 7.5 µM | 300,000 compounds, 1.1% hits; in the data active means inhibition above about 75%; tested in HMLE shEcad cells
Beta cell apopt = beta cell apoptosis inhibition. 300,000 compounds, 0.8% hits. INS-1E cytokine-induced death, ATP luminescence, 48 h; percent of positive-control rescue, neutral wells zero. protection from apoptosis, % (no concentration beside the values). AID 435005;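 active means Every replicate reaches about 75%, or at least half do and their mean reaches it too, limit read from the data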;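 further: 0% = cytokine-treated negative control wells and 100% = positive control rescue; higher means more ATP so stronger rescue from cytokine killing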
Mdm2 MdmX conf = human Mdm2/MdmX binding inhibition, confirmed. shares compounds with Mdm2-MdmX inh. luminescent assay. inhibition, % at 8 µM. 10,000 compounds, 55% hits. AID 489028; in the data active means inhibition above about 40%
FLuc counter = counter-screen for Mdm2/MdmX inhibitors: full-length luciferase | 6,200 compounds, 77% hits | inhibition, % at 8 µM | SaOS-2 full-length luciferase counterscreen, luminescence | shares compounds with Mdm2-MdmX inh;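 active means mean inhibition at 8 µM reaching about 37%, which flags the compound as non-specific, limit read from the data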;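 further: p53-null SaOS-2 cells with luciferase driven by a doxycycline-inducible promoter; compound on cells about two nights before reading with doxycycline added after day one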
Starred values were filed as active, the others as inactive; ? = inconclusive; . = no result given. Sampled rows, rich in hits. Any-hit rate of the full collection: about 6.9%.

SMILES | MPTP block | NR3A LBD binder | Mdm2-MdmX inh | SKKanGAS inh | CSC inhib | Beta cell apopt | Mdm2 MdmX conf | FLuc counter
Cc1cccc(OCCOC(=O)c2ccc(F)c(S(=O)(=O)N3CCOCC3)c2)c1 | 1 | 2 | -1 | . | -15 | -2 | . | .
CC(C)(C#CC(O)(c1ccccc1)c1ccccc1)N1CCCC1 | 0 | 4 | 1 | -3 | -9 | 0 | . | .
CCOc1cc(C(=O)Nc2cccc(OCC(=O)N3CCOCC3)c2)cc(OCC)c1OCC | -1 | 1 | 13 | -2 | -23 | -5 | . | .
COc1ccc(-c2ccc3c(c2)S(=O)(=O)c2cccc(C(=O)NC4CC4)c2C3=O)cc1OC | 1 | -1 | 72* | . | -10 | -4 | 52* | 46*
COC(=O)[C@@]1(Cc2ccc(F)cc2)[C@H]2C(CC(=O)C(=O)N3CCCC3)C(=O)C[C@H]2CN1C(=O)c1ccccc1 (stereo not given in full) | -2 | . | . | . | . | . | . | .
COc1cccc(C(C)(O)c2nc(-c3cccc(NC(C)=O)c3)cs2)c1 (stereo not given) | 9 | . | . | . | . | . | . | .
Cc1ccc2c(C(=O)CN3CCN(C(=O)c4ccco4)CC3)c(C)[nH]c2c1 | 1 | -2 | 4 | -14 | -1 | -8 | . | .
CCC[C@@H]1C[C@@]1(CCC)[C@@H](NP(=O)(c1ccccc1)c1ccccc1)c1ccc(C(=O)OC)cc1 | . | 1 | 75* | 97* | -11 | . | 39 | 73*
O=[N+]([O-])c1ccc(-c2nc(Nc3ccc(O)cc3)c3ccccc3n2)cc1 | 4 | 23* | 70* | 18 | 47 | 8 | 28 | .
Cc1ccc(S(=O)(=O)N2CCN(c3cccc(C)c3)CC2)cc1 | 4 | -1 | -2 | -3 | -7 | -4 | . | .
Cc1nn(Cc2ccccc2Cl)c(C)c1C(=O)NCCN1C(=O)S/C(=C\c2ccccc2)C1=O | -1 | 1 | 58* | 3 | 29 | 6 | 7 | .
Cc1cc(NC(=O)c2ccc(Cl)cc2Cl)no1 | 0 | 2 | -63 | 5 | 0 | . | . | .
CCCNC(=O)c1ccccc1NC(=O)c1ccc2c(c1)NC(=O)C(C)S2 (stereo not given) | 0 | -1 | 53* | ? | 45 | . | 68* | 72*
Cc1cccc(NC(=O)c2nc[nH]c2C(=O)NCCCCCCNC(=O)c2[nH]cnc2C(=O)Nc2cccc(C)c2)c1 | 2 | 4 | 71* | . | 38 | -1 | -22 | .
Cc1cccc(NC(=O)Nc2ccc(Cl)cc2)n1 | 1 | 1 | -8 | -1 | -11 | -2 | . | .
Nc1cc2ccncc2c2ccccc12 | 0 | 9 | 84* | 14 | -12 | 4 | 84* | 50*
CN(Cc1c(C(=O)N/N=C/c2cccc(F)c2)nnn1-c1nonc1N)C1CCCCC1 | 2 | 0 | 28 | 2 | 0 | -3 | . | .
CC(C)c1ccc(/C=N/NC(=O)c2cc(-c3cccc([N+](=O)[O-])c3)n[nH]2)cc1 | 20 | 4 | 51* | 11 | 62 | 4 | 17 | .
COc1ccc(-c2cc(C(F)(F)F)nc(-n3ccnc3C)n2)cc1 | -2 | -7 | 55* | -7 | 7 | -3 | 36 | .
CCc1ccc(-c2cc3c(=O)n(CC(=O)NCCN4CCCCC4C)nc(C)n3n2)cc1 (stereo not given) | -1 | -1 | 68* | -1 | 80* | 11 | 25 | .
COc1nc(OC)nc(Oc2ccc(Cl)cc2[N+](=O)[O-])n1 | -1 | -1 | -3 | -1 | -7 | -11 | . | .
COc1cc2cc(CN(CCc3ccccc3C)C(=S)NCCCN3CCOCC3)c(=O)[nH]c2cc1OC | 1 | -2 | 52* | 3 | 2 | 0 | 20 | .
S=c1nc[nH]c2c1[nH]c1ccccc12 | -3 | 5 | 5 | 0 | -2 | 7 | . | .
CSC(=S)NCc1cccnc1 | 1 | 2 | 79* | -10 | 35 | 9 | 73* | 39*
O=C(NC1CCCCC1)c1ccc(-n2cnnn2)cc1 | 2 | 0 | 8 | -3 | -12 | -8 | . | .
SMILES | MPTP block | NR3A LBD binder | Mdm2-MdmX inh | SKKanGAS inh | CSC inhib | Beta cell apopt | Mdm2 MdmX conf | FLuc counter
C=CC[C@H](CC(=O)N(CCO)Cc1ccccc1)C(=O)NC[C@H](OC(=O)[C@@H](CC=C)Cc1ccc(F)cc1)c1ccccc1 | 0 | 1 | 71* | . | 31 | 13 | 39 | .
Cc1ccc(C)c(OCc2cc(C(=O)NC3CCN(Cc4ccccc4)CC3)no2)c1 | 4 | -4 | 53* | 0 | 12 | 14 | 16 | .
O=C(/C=C/c1ccccc1)NC(=S)Nc1ccc(N2CCOCC2)cc1 | 2 | 1 | 32 | -5 | 5 | -2 | . | .
COC(=O)CSc1nc2ccc(NC(=O)CSc3nnnn3Cc3ccccc3)cc2s1 | 0 | -6 | 94* | 16 | 2 | 6 | 32 | .
Cc1cc(C)n(CCC(=O)N/N=C/c2c(O)ccc3ccccc23)n1 | 3 | -4 | 73* | 3 | 16 | 93* | 78* | 52*
CCCCn1c(N)c(N(CCOC)C(=O)c2cc(S(=O)(=O)N3CCCCC3)ccc2C)c(=O)[nH]c1=O | 1 | -2 | -10 | -1 | -3 | -1 | . | .
CCc1cccc(NC(=O)c2cc(S(=O)(=O)N3CCCCC3)ccc2N2CCOCC2)c1 | 0 | . | . | . | . | . | . | .
COc1ccc(NC(=O)C(C)N2CCN(C)CC2)cc1 (stereo not given) | 0 | -4 | -10 | -3 | -14 | -5 | . | .
CC1=NN(c2ccccc2)C(=O)/C1=C/C=C/c1ccc(N(C)C)cc1 | 24 | -18 | . | -9 | . | . | . | .
NC(N)=N/N=C/c1ccc(OCc2ccccc2)c(OCc2ccccc2)c1 | 2 | -1 | 96* | ? | 2 | 9 | 67* | 65*
CC[C@@H](C)[C@H](CNC)NC[C@@H](Cc1cccc2ccccc12)NCCc1cccc(C(F)(F)F)c1 | 6 | -1 | 100* | 99* | ? | 14 | 100* | 52*
COc1cc(OC)c2c(-c3ccccc3)cc(=O)oc2c1C(CCN1CCN(c2ccccc2)CC1)c1ccc(N(C)C)cc1 (stereo not given) | 5 | -1 | 15 | 14 | -6 | 1 | . | .
NNC(=O)C1CC(O)CN1S(=O)(=O)c1ccc2ccccc2c1 (stereo not given) | -1 | -1 | 0 | . | -24 | -1 | . | .
O=C(CSc1nc2ccccc2o1)Nc1cc(C(F)(F)F)ccc1N1CCOCC1 | 3 | -17 | 29 | 2 | 3 | 0 | . | .
